Only a selection was taken, and hits are over-represented in it overall.
ST2 inh – IL1RL1 inhibition; actives 2.3% (n = 78,000); AlphaLISA ST2-Fc/biotin-IL-33 interaction, 1 h; inhibition, % for hits at 17 µM; in the data active = inhibition above about 30%
Target sequence (Q01638 whole entry, looked up): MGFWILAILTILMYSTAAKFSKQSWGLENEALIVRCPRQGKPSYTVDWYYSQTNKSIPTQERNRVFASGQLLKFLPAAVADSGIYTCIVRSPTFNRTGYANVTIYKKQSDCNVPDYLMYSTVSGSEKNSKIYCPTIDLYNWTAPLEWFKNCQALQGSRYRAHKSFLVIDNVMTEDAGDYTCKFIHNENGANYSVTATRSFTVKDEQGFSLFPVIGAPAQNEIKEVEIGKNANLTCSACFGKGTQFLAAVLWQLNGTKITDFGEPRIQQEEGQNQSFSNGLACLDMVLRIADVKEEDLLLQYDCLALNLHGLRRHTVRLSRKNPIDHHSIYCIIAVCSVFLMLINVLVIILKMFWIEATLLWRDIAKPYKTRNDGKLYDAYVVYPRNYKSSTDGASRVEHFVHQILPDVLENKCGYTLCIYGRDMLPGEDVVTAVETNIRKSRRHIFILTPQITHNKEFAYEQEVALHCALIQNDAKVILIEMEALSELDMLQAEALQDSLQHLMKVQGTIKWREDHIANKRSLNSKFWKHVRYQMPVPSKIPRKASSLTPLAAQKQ
Hits are given with their value.

For COc1ccccc1N=c1sc(C2=c3ccccc3=NC2=O)c(O)n1-c1ccccc1OC the results were ST2 inh 36.0%.
N#CC(C#N)=C1C(Cl)=C(N2CCCCC2)c2ccccc21 was read as ST2 inh 82%.
COc1ccccc1-c1nnc([C@H]2CCN(Cc3ccncc3)C2)o1 was read as ST2 inh inactive.
Screening Cn1c(=O)c2c(nc(N3CCCCC3)n2Cc2c(Cl)cccc2Cl)n(C)c1=O returned ST2 inh 31.0%.
For O=C(c1ccc2c(c1)OCO2)N1CCN=C1SCc1ccc(Cl)cc1 the results were ST2 inh inactive.
`COc1ccc(Cl)cc1NC(=O)c1cc(-c2ccco2)on1` gave ST2 inh inactive.
`O=C(NCCc1ccccc1)c1cc(-c2ccc3c(c2)OCO3)on1` gave ST2 inh inactive.
For O=C(CSc1nc2ccccc2[nH]1)N1CCCCCC1 the results were ST2 inh inactive.
For COC(=O)C(c1ccccc1)C1(O)CC(C)N(C)CC1C (stereo not given) the results were ST2 inh inactive.
Screening Cc1nc(C(C)NC(=O)c2cc(COc3cc(C)c(Cl)c(C)c3)on2)cs1 (stereo not given) returned ST2 inh inactive.
COc1ccc(CNC(=O)c2cc3cc4ccc(OC)cc4nc3s2)cc1 was read as ST2 inh 38%.
COc1ccc(Cc2noc(-c3cccc(Br)c3)n2)cc1OC was read as ST2 inh inactive.
`Cc1ccc(C(=O)NCCNC(=O)Nc2cccnc2)cc1` gave ST2 inh inactive.
For CCC1CCCCN1C(=O)c1cn(CC)c(=O)c2cc(OC)c(OC)cc12 (stereo not given) the results were ST2 inh inactive.
CC(C)CNC(=O)CN1C(=O)c2ccccc2C1=O was read as ST2 inh inactive.
`CCOc1ccc(CNc2ccc3c(c2)ncn3C(C)(C)C)cc1` gave ST2 inh inactive.
Screening COc1ccc(OC)c(-c2cc(C(=O)Nc3sc4c(c3C#N)CCC4)no2)c1 returned ST2 inh inactive.
Screening COc1ccc(N(CC(=O)Nc2ccc(C)c(Cl)c2)S(C)(=O)=O)cc1 returned ST2 inh inactive.
`COc1ccc2nc(N=C(N)NC(=O)Cc3ccc(Cl)cc3)nc(C)c2c1` gave ST2 inh 35.0%.
Screening O=C1N/C(=N/O)S/C1=C/c1ccc([N+](=O)[O-])cc1 returned ST2 inh inactive.
For CCOC(=O)N1CCC(N2CCCC(C(=O)c3ccc(Cl)cc3C)C2)CC1 (stereo not given) the results were ST2 inh inactive.
CCOc1cccc(C(Nc2ccccn2)c2ccc3ccc(C)nc3c2O)c1O (stereo not given) was read as ST2 inh inactive.
Cc1ccc(NS(=O)(=O)c2ccc([N+](=O)[O-])cc2)cc1 was read as ST2 inh inactive.
`CC(NC(=O)c1cc2ccccc2o1)c1ccccc1` (stereo not given) gave ST2 inh inactive.
Screening N#Cc1nc(COc2ccccc2Cl)oc1N1CCCCC1 returned ST2 inh 65.0%.
`C=CCSc1nnc2c(n1)OC(c1ccc(OC)cc1OC)N(C(C)=O)c1ccccc1-2` (stereo not given) gave ST2 inh 30%.
Cc1cccc(N(CC(=O)NCc2cccnc2)S(=O)(=O)c2ccccc2)c1C was read as ST2 inh inactive.
`Cc1ccc(-n2c(SCC(=O)N3CCCCC3)nc3c(c2=O)SCC3)cc1` gave ST2 inh inactive.
`CC(=O)Nc1ccc(N=Cc2nc(-c3ccc(Cl)cc3)oc2O)cc1` gave ST2 inh 33.0%.
`CCOC(=O)Cc1csc(NC(=O)c2cc3ccccc3oc2=O)n1` gave ST2 inh inactive.
`CCOC(=O)C1(Cc2ccccc2C(F)(F)F)CCN(C(=O)C#Cc2ccccc2)CC1` gave ST2 inh inactive.
`CN(C)c1ccc(/C=C/c2nc(=O)c3ccccc3o2)cc1` gave ST2 inh 55.0%.
NC(=O)c1cccn1Cc1cccc(Cl)c1 was read as ST2 inh inactive.
For O=[N+]([O-])c1ccc(N2CCCC2)cc1N1CCOCC1 the results were ST2 inh inactive.
Screening Cc1cccc(-c2ncc(CNCCCc3ccccc3)cn2)c1 returned ST2 inh inactive.
`CC(C)OCCCn1c(SCC(N)=O)nc2c(sc3ccccc32)c1=O` gave ST2 inh inactive.
Cc1cc(/C=C2\NC(=O)N(Cc3ccc(Cl)cc3)C2=O)c(C)n1-c1ccc(C#N)cc1 was read as ST2 inh inactive.
`Nc1nnnn1CC(=O)Nc1ccc(F)cc1` gave ST2 inh inactive.
Screening COc1ccccc1OC(C)C(=O)Nc1ccccc1 (stereo not given) returned ST2 inh inactive.
For COc1ccc(OC)c(/C=C2\N=C(c3ccc(OC)c([N+](=O)[O-])c3)OC2=O)c1 the results were ST2 inh inactive.
`Oc1ccc(/C=C/c2ccc(/C=C/c3ccc(O)cc3)c(Br)c2)cc1` gave ST2 inh inactive.
Screening CC(=O)N1/C(=C/c2ccc(N(C)C)cc2)C(=O)c2ccccc21 returned ST2 inh 66%.
For Cc1nc2ccccc2n1Cc1ccccc1Cl the results were ST2 inh inactive.
For COc1ccc(OC)c(C(=O)N2CCN(Cc3ncccc3C)CC2)c1 the results were ST2 inh inactive.
`CC(C)=CCC[C@@]1(C)[C@H]2CC[C@@]1(C)[C@H](O)C2` gave ST2 inh inactive.
Screening Cc1cccn2c(=O)c(C=Nc3ccccc3)c(NCc3ccccc3)nc12 returned ST2 inh 39.0%.
COc1ccc(Cl)cc1C(=O)C1CCCN(Cc2cccc3cnccc23)C1 (stereo not given) was read as ST2 inh inactive.
For O=C(Nc1ccccc1)N1Cc2[nH]cnc2C[C@H]1c1nc(-c2ccc3ccccc3c2)no1 the results were ST2 inh 38%.
`COc1cccc2cc(-c3nc(-c4ccc(Cl)cc4)cs3)c(=O)oc12` gave ST2 inh inactive.
For CCN(CC)c1ccc(C(Nc2ccccn2)c2ccc3cccnc3c2O)cc1 (stereo not given) the results were ST2 inh 36%.
Screening Cc1ccnc(NC(c2cccnc2)c2ccc3cccnc3c2O)c1 (stereo not given) returned ST2 inh inactive.
O=C(c1ccc2c(c1)CCO2)N1C[C@H]2OC(=O)N(Cc3ccccn3)[C@H]2C1 was read as ST2 inh inactive.
Screening CCCCN(CC)C(=O)c1cn(CC)c(=O)c2cc(OC)c(OC)cc12 returned ST2 inh inactive.
Screening COc1ccc2c(c1)-c1nc(-n3ncc(C(=O)NCCCN4CCOCC4)c3C)ncc1CC2 returned ST2 inh inactive.
`CCOC(=O)C1(CCOC)CCN(Cc2ccnc3ccccc23)CC1` gave ST2 inh inactive.
`COc1ccc(N2C(=O)S/C(=C\c3ccc(O)cc3)C2=O)cc1` gave ST2 inh inactive.
CCOc1ccc(NC(=O)C(C)Sc2ccccc2)cc1 (stereo not given) was read as ST2 inh inactive.
Cc1ccc(C)c(N(CN2C(=O)c3ccccc3C2=O)C(=O)C(F)(F)F)c1 was read as ST2 inh inactive.
